# Laboratory results reported in PubChem BioAssay (EPA / NIEHS).
# Calls of active or inactive are those of the source. How the source made its calls: active means hit-call score of the fitted dose curve at least 0.9, where 1 is the maximum; inactive means score below 0.9.
# Assay: ATG_AP_1_CIS: Attagene CIS-FACTORIAL HepG2 Assay for human Activator Protein 1 (AP-1) (AID 2282931)
# Details: HepG2 Attagene cis-factorial AP-1 reporter mRNA; actives raise or lower the signal
# Protocol: ATG_CIS is a cell-based, multiplexed-readout assay that uses HepG2, a human liver cell line, with measurements taken at 24 hours after chemical dosing in a 24-well plate.ATG_AP_1_CIS is one of 52 assay component(s) measured or calculated from the ATG_CIS assay. It is designed to make measurements of mRNA induction, a form of inducible reporter, as detected with fluorescence intensity signals by Reverse transcription polymerase chain reaction (RT-PCR) and Capillary electrophoresis technology.Data from the assay component ATG_AP_1_CIS was analyzed into 1 assay endpoint. This assay endpoint, ATG_AP_1_CIS, was analyzed with bidirectional fitting relative to DMSO as the negative control and baseline of activity. Using a type of inducible reporter, measures of mRNA for gain or loss-of-signal activity can be used to understand the reporter gene at the transcription factor-level as they relate to the gene FOS and JUN. Furthermore, this assay endpoint can be referred to as a primary readout, because this assay has produced multiple assay endpoints where this one serves a reporter gene function. To generalize the intended target to other relatable targets, this assay endpoint is annotated to the dna binding intended target family, where the subfamily is basic leucine zipper.
# Human liver HepG2 cells are transiently transfected with multiple reporter transcription units (MRTUs) in 6-well plates using FuGene 6 reagent (Roche; 3 ml FuGene/1 mg DNA). The MRTU constructs are regulated by a cis-regulating element (promoter). […] A major difference between the CIS and TRANS system is that in CIS activities of endogenous TFs are measured, whereas the TRANS assay evaluates changes in activities of exogenous, chimeric NR-Gal4 proteins. […] At the end of 24 hour incubation, total RNA was isolated using TriZol reagent (Invitrogen). The isolated RNA is then reverse-transcribed using oligo(dT) primer and Mo-MLV reverse transcriptase (Invitrogen) with DNAse I (Ambion) treatment for 30 min. The one-tenth of the produced cDNA was amplified by PCR using Taq DNA polymerase (Invitrogen) and two reporter sequence-specific primers. The PCR products were fluorescently labeled by primer extension with 6-arboxyfluorescein (6-FAM) 5'-labeled reporter sequence-specific primer (2 min at 95 C, 20 s at 68 C and 10 min at 72 C) and these products were digested with 5U of HpaI (New England Biolabs) for 2h at 37 C. The fragments were purified using Qiaquick PCR columns (Qiagen), analyzed on an ABI 3130xL genetic analyzer (Applied Biosystems) with peak positions identified by using a set of X-rhodamine (ROX)-labeled MapMarker1000 molecular weight standards (BioVentures). The raw capillary electrophoresis data was processed using Attagraph software (Attagene).
Structure (SMILES),outcome,AC50
CC(C)(C#N)c1cc(Cn2cncn2)cc(C(C)(C)C#N)c1,inactive,–
O=c1[nH]nnc2ccccc12,inactive,–
O=P(c1ccccc1)(c1ccccc1)c1ccccc1,inactive,–
FC1(F)C(F)(F)C(F)(F)C2(F)C(F)(C1(F)F)C(F)(F)C(F)(F)C1(F)C(F)(F)C(F)(F)C(F)(F)C(F)(F)C12F (stereo not given),inactive,–
CC(=O)[O][Al][O]C(C)=O,inactive,–
CC(O)C(C)O (stereo not given),inactive,–
CC(C)(C)c1n[nH]c(=S)n(N)c1=O,inactive,–
CCOc1ccccc1OCC,inactive,–
Cc1ccc(C(=O)c2cc(O)c(O)c([N+](=O)[O-])c2)cc1,inactive,–
Cc1ccccc1C=O,inactive,–
O=Cc1ccc(F)cc1,inactive,–
CC(C)Oc1ccccc1O,inactive,–
CC(C)OP(=O)(CP(=O)(OC(C)C)OC(C)C)OC(C)C,inactive,–
CC(C)=CCC[C@](C)(O)[C@@H]1CC=C(C)CC1,inactive,–
C#C[C@]1(O)CC[C@H]2[C@@H]3CCC4=Cc5oncc5C[C@]4(C)[C@H]3CC[C@@]21C,–,26.2 µM (active)
COCCOCCOCCOCCOCCO,inactive,–
CC(C)=CCC/C(C)=C/COC=O,inactive,–
CCCCCCC#CC(=O)OC,inactive,–
CN(C)C(=N)N=C(N)N,inactive,–
CCC(C)CCCC(C)(C)O (stereo not given),inactive,–

Structure (SMILES),outcome,AC50
O=C1CCCCCCCCCCCCCCO1,–,46.2 µM (active)
O=S(=O)(O)NC1CCCCC1,inactive,–
Clc1nc(C(Cl)(Cl)Cl)c(Cl)c(Cl)c1Cl,–,28.8 µM (active)
CC(C)(CO)[N+](=O)[O-],inactive,–
N#Cc1ccccc1,inactive,–
NCCCN1CCOCC1,inactive,–
CC(=O)O[C@]1(C(C)=O)CC[C@H]2[C@@H]3C[C@H](C)C4=CC(=O)CC[C@]4(C)[C@H]3CC[C@@]21C,inactive,–
Cc1ccc(C=O)cc1,inactive,–
CC(C)C1CCC(O)CC1 (stereo not given),inactive,–
CN1[C@@H]2CC(OC(=O)[C@H](CO)c3ccccc3)C[C@H]1[C@@H]1O[C@@H]12 (stereo not given in full),inactive,–
CC1(C)OC[C@@H]2O[C@@]3(C(=O)O)OC(C)(C)O[C@H]3[C@@H]2O1,inactive,–
Cc1ccc(O)c(C(C)(C)C)c1,–,100 µM (active)
CCC(=O)OCc1ccccc1,inactive,–
O=c1cc(-c2ccccc2)oc2cc(O)cc(O)c12,inactive,–
O=C(O)COCCN1CCN(C(c2ccccc2)c2ccc(Cl)cc2)CC1 (stereo not given),inactive,–
NNc1nc(-c2ccc(N)cc2)cs1,inactive,–
C=C(C)C(=O)Nc1ccc(Cl)c(Cl)c1,inactive,–
O=C(Nc1ccccc1)c1cc([N+](=O)[O-])ccc1Cl,–,100 µM (active)
CC1COc2ccccc2N1C(=O)C(Cl)Cl (stereo not given),–,27.4 µM (active)
NCCOCCO,inactive,–
